Assay outcomes: PubChem BioAssay, National Center for Advancing Translational Sciences (NCATS)
SARS PLP yeast: inhibitors of SARS-CoV papain-like protease in yeast; hit rate 0.19% among 330,000; Potency, µM (top dose mostly 32.9 µM), actives largely listed as activators; S. cerevisiae expressing SARS-CoV PLpro, growth rescue; calls by dose curve; note: nearly all actives have a fitted effect of over 55% in size
AMA1-RON2 inh: AMA1-RON2 (P. falciparum) interaction inhibition; AlphaScreen AMA1-biotinylated RON2 peptide binding; Potency, µM (series often up to 58.2 µM), most hits filed as inhibitors; hit rate 0.2% among 360,000; note: nearly all actives have a fitted effect of over 45% in size
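AMA1 (3D7) with his tag at 25 nM final met compounds first, then biotinylated RON2 peptide at 25 nM; detection used donor plus acceptor beads, 10 µg/mL apiece, read by AlphaScreen after 30 min at room temperature.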
AmpC no deterg: blocks E. coli AmpC beta-lactamase in detergent-free assay; P00811; hit rate 0.52% among 330,000; AmpC nitrocefin hydrolysis, absorbance 480 nm, 0.0001% Triton; Potency, µM (doses to about 57.1 µM), hits mostly inhibitors; note: nearly all actives have a fitted effect of over 20% in size
Target sequence (P00811 whole entry, looked up): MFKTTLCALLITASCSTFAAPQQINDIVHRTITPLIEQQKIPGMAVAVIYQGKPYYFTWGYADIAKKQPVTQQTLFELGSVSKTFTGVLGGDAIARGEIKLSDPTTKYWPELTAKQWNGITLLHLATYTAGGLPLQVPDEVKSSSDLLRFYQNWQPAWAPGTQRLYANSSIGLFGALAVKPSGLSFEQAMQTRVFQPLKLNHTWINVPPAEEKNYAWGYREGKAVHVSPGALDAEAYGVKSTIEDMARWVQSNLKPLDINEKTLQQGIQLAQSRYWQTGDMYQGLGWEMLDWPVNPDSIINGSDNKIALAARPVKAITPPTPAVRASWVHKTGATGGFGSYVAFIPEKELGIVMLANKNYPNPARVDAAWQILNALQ
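20 mM phosphate pH 7.0 + 0.01% (detergent screen) or 0.0001% Triton X-100; 5.3 nM AmpC reagent; cpd preinc 15 min RT; nitrocefin (800 uM stock) to start; A480 q20 s × 4 min; Activity was normalised to no-enzyme and no-compound control wells.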
Shiga inhibitor: inhibitors of Shiga toxin in Vero cells | Vero cells, Shiga toxin protein synthesis inhibition reporter | inhibition, % at 38.7 µM | hit rate 9.2% among 290,000 | AID 2315; in the data active = inhibition mostly above about 28%, no sharp cut-off; inactive = mostly below about 43%
AmpC detergent: AmpC beta-lactamase inhibition with detergent present; AID 485294; hit rate 0.041% among 370,000; Potency, µM (top dose mostly 114 µM), hits mostly inhibitors; AmpC hydrolysis of nitrocefin, absorbance 480 nm, 0.01% Triton; P00811; note: nearly all actives have a fitted effect of over 25% in size
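20 mM phosphate pH 7.0 + 0.01% (detergent screen) or 0.0001% Triton X-100; 5.3 nM AmpC reagent; cpd preinc 15 min RT; nitrocefin (800 uM stock) to start; A480 q20 s × 4 min; Activity was normalised to no-enzyme and no-compound control wells.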
Cycloheximide cs: counter-screen for Shiga toxin inhibitors: cycloheximide protein synthesis inhibition; max response, %; cell reporter, cycloheximide protein synthesis inhibition counterscreen; hit rate 12% among 300,000; in the data active = max response mostly above about 13%, no sharp cut-off; inactive = mostly below about 14%; note: read at 38.3 µM for the half of the compounds with a filed dose
Of the large screens only hits and unclear results are named; the others gave an inactive call. This is one part of a sample in which hits are shown more often than they occur. Unless noted, calls come from the whole dose curve; as a rule, active = well fitted curve in the direction sought with a large enough effect; inconclusive = small, poorly fitted or top-dose-only effect, or another doubt; inactive = no such curve, though single readings can be large; an effect the other way counts as inactive or inconclusive.

CCOc1ccc(C(=O)NC(C)CCc2ccccc2)cc1 (centres undefined)	Shiga inhibitor 29, Cycloheximide cs 28
O=C(OCc1ccc(Cl)cc1)c1ccccc1C(=O)c1ccccc1	Cycloheximide cs 21
Cc1ccccc1N=CC1=C(O)c2ccccc2C1=O	Cycloheximide cs 34.7
Cc1cccc(NC(=O)CSc2nc3[nH]ncc3c(=O)n2-c2ccccc2)c1	AmpC no deterg 8.9µM (no result: AMA1-RON2 inh)
CC(=O)Oc1ccccc1Cn1c(C)c(C(=O)NCc2cccc(Cl)c2)sc1=O	none (no result: SARS PLP yeast, AmpC no deterg, Shiga inhibitor, AmpC detergent, Cycloheximide cs)
COc1cc2c(cc1NC(=O)CCCN1C(=O)CCC1=O)oc1ccccc12	Shiga inhibitor 79.0, AmpC detergent inconclusive, Cycloheximide cs 35.6
COc1ccc(-c2cc(C(F)(F)F)n3ncc(C(=O)O)c3n2)cc1OC	Cycloheximide cs 25
Cc1cc(C)c(S(=O)(=O)c2ccccc2)c(=O)[nH]1	Cycloheximide cs 18.0
Fc1ccccc1CSCc1nc2ccccc2[nH]1	Shiga inhibitor 101, Cycloheximide cs 25
COc1ccc(-c2ccnc(-c3ccc(O)cc3)n2)cc1	Cycloheximide cs 24
CC(C)(C)C(=O)OC/C(N)=N/OC(=O)c1ccc(Cl)cc1	Cycloheximide cs 24
Cc1ccc(-c2onc3ccc(C(=O)O)cc23)cc1	Shiga inhibitor 180, Cycloheximide cs 92
CC(=O)Nc1ccc(OCc2cnc(Cl)s2)cc1	Cycloheximide cs 25
O=C(N=C1SCC(=O)N1c1ccccc1Cl)c1ccco1	Shiga inhibitor 104, AmpC detergent inconclusive, Cycloheximide cs 30
CSc1nc(-c2ccccc2)cn1-c1ccc(NC(C)=O)cc1	Shiga inhibitor 79.2, Cycloheximide cs 34.6
O=C(NCc1cccc(Cl)c1)c1ccc2c(c1)OCCO2	Cycloheximide cs 21 (no result: Shiga inhibitor)
CCN(C(=O)Cn1c(=O)n(Cc2ccccc2)c(=O)c2c1c1cc(OC)ccc1n2C)c1ccccc1	none (no result: SARS PLP yeast, AMA1-RON2 inh, AmpC no deterg, Shiga inhibitor, Cycloheximide cs)
CCCOC(=O)Nc1ccc(N2CCCCC2)cc1	Shiga inhibitor 56, Cycloheximide cs 34 (no result: SARS PLP yeast, AmpC no deterg)
O=C1C(C=Nc2ccc(F)cc2)=C(O)c2ccccc21	Shiga inhibitor 134.2, Cycloheximide cs 61.2
COc1ccc(-n2c(C)cc(C(=O)Cn3nnc4ccccc4c3=O)c2C)cc1	Cycloheximide cs 15
O=C(NCCOc1ccccc1)c1ccc2c(c1)OCO2	AmpC detergent inconclusive
OC1(CNCc2ccccc2)C2CC3CC(C2)CC1C3 (centres undefined)	none
Cc1c(CCC(=O)NCCc2ccccc2)c(=O)oc2cc(O)ccc12	none (no result: SARS PLP yeast, AMA1-RON2 inh, AmpC no deterg, Shiga inhibitor, Cycloheximide cs)
CC(C)(C)SCCNC(=O)c1ccc(Cl)c([N+](=O)[O-])c1	Shiga inhibitor 98, Cycloheximide cs 27
O=C(Cn1c(C(F)(F)F)nc2ccccc21)c1ccc(Cl)cc1	none
Cc1ccc(-c2noc(COc3ccccc3C)n2)cc1	AmpC detergent inconclusive, Cycloheximide cs 29.5
CN(C)c1ccc(/C=C2\CCC/C(=C\c3ccccc3)C2=O)cc1	AmpC detergent inconclusive
Cc1cccc(C)c1NC(=O)CN1C(=O)COc2ccccc21	none (no result: Shiga inhibitor)
COc1cc(/C=C2/SC(=O)N(CC(=O)N3CCCC3)C2=O)ccc1Oc1ccc([N+](=O)[O-])cn1	none
Cc1ccc(CC2C(=O)N(c3ccccc3)C(=O)C2C)cc1 (centres undefined)	none
O=C(C(Cl)c1ccccc1)N1CCCC1 (centres undefined)	AmpC detergent inconclusive
COCC1CCN(C(=O)c2cc(COc3ccc4c(c3)CCCC4)on2)C1 (centres undefined)	none
COc1cccc(-c2noc(CCCC(=O)N3CCOCC3)n2)c1	none
O=C(COC(=O)c1cccc(Cl)c1Cl)NCCN1C(=O)CSC1=O	none
COc1ccc(NS(=O)(=O)c2cccc(C(=O)OCC(=O)N3CCN(c4ccc(OC)cc4)CC3)c2)cc1	none (no result: Shiga inhibitor, Cycloheximide cs)
CN(C)c1nnnn1-c1ccc(Cl)cc1Cl	none
O=C(COc1ccc2c(c1)OCO2)Nc1nccs1	AMA1-RON2 inh inconclusive, Shiga inhibitor 58
CCn1c(-c2ccccn2)nc2cc(S(=O)(=O)N(C)C)ccc21	Cycloheximide cs 17
Cc1cccc(S(=O)(=O)c2c(C)cc(C)[nH]c2=O)c1	Cycloheximide cs 29.7
S=C(NCc1ccco1)Nc1ccc(Oc2ccccc2)cc1	Cycloheximide cs 34
CN(C)CCNC(=O)c1cc2ccccc2oc1=O	none
COc1ccc(Br)cc1CNC(=O)Nc1cccs1	none
Fc1ccc(NC(=S)Nc2ccc(Cl)cc2Cl)cc1	Cycloheximide cs 21.6
Cc1cc(Cl)ccc1OCC(=O)OCC(=O)c1c(N)n(C)c(=O)n(C)c1=O	none (no result: Shiga inhibitor, Cycloheximide cs)
CC(=O)Nc1ccc(NC(=O)C(C)OC(=O)c2ccc(-n3cnnn3)cc2)cc1 (centres undefined)	AmpC detergent inconclusive (no result: Shiga inhibitor, Cycloheximide cs)
Cc1ccc(SCCSc2nc(N)cc(=O)[nH]2)cc1	Cycloheximide cs 21.7
Cc1[nH]c2ccccc2c1C(=O)CSC(=S)N1CCN(C)CC1	none
O=C(NCC1COc2ccccc2O1)c1ccc(NC(=O)c2ccco2)cc1 (centres undefined)	none
N/C(Cc1cccc2ccccc12)=N\OC(=O)Cc1cccs1	Shiga inhibitor 62, Cycloheximide cs 49
COCc1cc(C)nc(SCC(=O)Nc2cc3c(cc2C#N)OCO3)c1C#N	AmpC detergent inconclusive
Cc1nc(NC(=S)NC(=O)c2cccs2)ccc1Br	Shiga inhibitor 32, Cycloheximide cs 31
CC1=NN(C(N)=S)C(=O)C1N=Nc1ccccc1C(=O)O (centres undefined)	AmpC detergent inconclusive (no result: Shiga inhibitor)
N#C/C(=C\c1ccc([N+](=O)[O-])o1)c1nc2ccccc2[nH]1	Cycloheximide cs 17
COc1ccc(NC(=O)Nc2ccccc2C(N)=O)cc1	Cycloheximide cs 26
C=CC(COCc1ccccc1)N(Cc1ccc(OC)cc1)S(=O)(=O)c1ccccc1Br (centres undefined)	none
Cc1ccc(N2C(=O)CC(Cc3cc(C)cc(C)c3)C2=O)cc1 (centres undefined)	none
Cc1cc(=O)oc2cc(OCC(=O)NCCc3c[nH]c4ccc(F)cc34)ccc12	none
O=C(Nn1cnc2ccccc2c1=O)c1cccc(Cl)c1	Cycloheximide cs 44
CN(Cc1nc(-c2cccc(Cl)c2)no1)C1CCOCC1	Shiga inhibitor 84, Cycloheximide cs 35
CCN(CC)C(=S)SCC(=O)Nc1ccc(S(N)(=O)=O)cc1	AmpC detergent inconclusive
Cc1ccc(-c2cc(C(=O)NN=C3CCCC3)c3ccccc3n2)cc1	none
CC(=O)Nc1ccc(S(=O)(=O)NCc2cn3ccsc3n2)cc1	none
